PubChem BioAssay (NCATS)
Results filed as inconclusive are left out. Calls of active or inactive are those of the source. Calls follow the shape of the dose curve; as a rule, active = well fitted curve in the direction sought with a large enough effect; inconclusive = small, poorly fitted or top-dose-only effect, or another doubt; inactive = no such curve, though single readings can be large; an effect the other way counts as inactive or inconclusive.

What was measured:
[1] = Cellular Toxicity (caspase-3) Mesangial (AID 660); details: mesangial cells, normalized: DMSO 0%, 100 µM tamoxifen 100%; at 91.7 µM (top of the series);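 also: combined caspase 3 and 7 activity read by Caspase-Glo luminescence; cells exposed to compound for 16 h before the caspase read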
How it was run: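 Seed cells derived from normal human renal glomeruli, incubate 5 h, add compounds across concentrations and incubate 16 h at 37 °C. Caspase 3/7 activation is then quantified by luciferase light, with AC50 derived by Hill modeling.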

[2] = Cellular Toxicity (caspase-3) SK-N-SH (AID 661);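 also: 0% = DMSO basal and 100% = 10 µM staurosporine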
How it was run: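 Cells were seeded and incubated 5 hr at 37 °C, dosed with compound over a concentration range for 16 hr, then given Caspase-Glo 3/7 reagent for 1 hr at room temperature before luminescence reading.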

[3] = Cellular Toxicity (caspase-3) H-4-II-E (AID 663); details: H-4-II-E rat hepatoma, scaled: DMSO 0%, 100 µM tamoxifen 100%; at 92.2 µM (top of the series);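 also: cells exposed to compound for 16 hr before readout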
How it was run: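 Caspase 3/7 activation measured by luminescent aminoluciferin substrate cleavage after 16 hr compound treatment of H-4-II-E cells in complete medium. Increase normalized between DMSO (basal) and 100 uM tamoxifen (100%); Hill-equation AC50 from concentration-response.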

[4] = Cellular Toxicity (caspase-3) Hek293 (AID 664); details: HEK293 caspase-3 activation, DMSO = 0%, 100 µM tamoxifen = 100%; at 92.2 µM (top of the series);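 also: cells exposed to compound for 16 h at 37 °C before readout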
How it was run: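 qHTS, HEK293 (human embryonic kidney), 16 h cpd exposure in complete medium. Caspase-3/7 activation = luminescence increase; normalized to DMSO/100 uM tamoxifen; Hill-fit AC50.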

[5] = Cellular Toxicity (caspase-3) N2a (AID 665);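 also: compound exposure lasted 16 h at 37 °C before readout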
How it was run: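 Caspase-3/7 activation, measured as increased luminescence from aminoluciferin release, is quantified in mouse N2a cells exposed to compounds for 16 h. Values are normalized to DMSO and 10 uM staurosporine, with AC50 derived by Hill modelling.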

[6] = Cellular Toxicity (caspase-3) NIH 3T3 (AID 666);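 also: 0% = DMSO basal and 100% = 100 µM tamoxifen stimulation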
How it was run: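 Cells were plated at 1000 per well and incubated 5 hr at 37°C, then compound was added for 16 hr. Caspase-Glo 3/7 reagent followed for 20 min at room temperature before luminescence was read.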

[7] = target: Cytochrome P450 3A4 (Homo sapiens) (UniProt P08684); assay: qHTS Assay for Inhibitors and Substrates of Cytochrome P450 3A4 (AID 884); also: % is scaled to controls: 0 for no effect and ±100 for the full control effect; nearly all actives have a fitted effect of over 50% in size
How it was run: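 Luminescent readout of luciferin produced by CYP3A4 (20 nM) dealkylation of Luciferin-PPXE, 25 uM (its KM). NADPH-driven reaction ran 60 min at RT after 10 min compound preincubation; data scaled to 57 uM ketoconazole as 100% inhibition.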

[8] = MultiTox-Fluor Cytotoxicity Assay - LYMP1-001 - Dead Cells (AID 946)
How it was run: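 Cytotoxicity as increased dead-cell protease fluorescence (bis-AAF-R110, 485/520 nm), read 60 min after MultiTox-Fluor reagent. Human lymphoblastoid line exposed 16 h; Hill-fitted AC50, with DMSO as 0% and 15 uM tetraoctylammonium bromide as 100%.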

[9] = MultiTox-Fluor Cytotoxicity Assay - LYMP1-001 - Live Cells (AID 947);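 also: 0% = DMSO only and full inhibition = tetraoctylammonium bromide control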
[10] = Cell Viability - LYMP1-002 - Assay at 16 hr (AID 948);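 also: 0% = DMSO alone and full effect = 92 µM tetraoctylammonium bromide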
How it was run: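 LYMP1-002 human lymphoblastoid cells, 2500/well; 5 hr 37 C; cpd 16 hr 37 C; CellTiter-Glo 30 min RT; luminescence (ATP). Concentration-response, Hill-fit AC50. Pos ctrl tetraoctylammonium bromide.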

[11] = MultiTox-Fluor Cytotoxicity Assay - LYMP1-002 - Live Cells (AID 955); also: % is scaled to controls: 0 for no effect and ±100 for the full control effect
How it was run: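 Cells were seeded at 2500 per well and incubated 5 hr. Compounds were then added for 16 hr at 37 C, followed by MultiTox-Fluor reagent for 60 min at room temperature and fluorescence reading of viable-cell protease signal.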

[12] = MultiTox-Fluor Cytotoxicity Assay - LYMP1-002 - Dead Cells (AID 960); also: nearly all actives have a fitted effect of over 60% in size
How it was run: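 Cells were plated, rested 5 hr, then treated with compound dilution series for 16 hr at 37 C. After adding substrate reagent and 60 min at room temperature, dead-cell protease fluorescence gave concentration-response curves fitted by the Hill equation.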

[13] = MultiTox-Fluor Cytotoxicity Assay - LYMP1-003 - Dead Cells (AID 961); also: nearly all actives have a fitted effect of over 70% in size
How it was run: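 Dead-cell protease release, detected as bis-AAF-R110 fluorescence at 485/520 nm, was measured in LYMP1-003 cells after 16 h compound treatment at 37 C. AC50 values came from Hill-modeled qHTS curves normalized to DMSO (0%) and 15 uM tetraoctylammonium bromide (100%).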

[14] = MultiTox-Fluor Cytotoxicity Assay - LYMP1-003 - Live Cells (AID 962);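 also: cells exposed to compound for 16 hours at 37 °C; 0% = DMSO only and full loss = 92 µM tetraoctylammonium bromide; cytotoxic hits lower the live-cell protease signal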
How it was run: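 Acute cytotoxicity is scored as a drop in live-cell protease activity in human lymphoblastoid LYMP1-003 cells after 16 hr compound exposure at 37 C. AC50 values come from Hill-equation modelling of concentration-response data.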

[15] = Cell Viability - LYMP1-003 - Assay at 24 hr (AID 963);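 also: plate controls were DMSO only for no effect and tetraoctylammonium bromide positive control for full effect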
How it was run: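 Cytotoxicity is scored as a concentration-dependent fall in ATP-linked luciferase signal in human lymphoblastoid LYMP1-003 cells treated 24 hr at 37 C in complete culture medium.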

[16] = Cell Viability - LYMP1-003 - Assay at 40 hr (AID 964); also: % is scaled to controls: 0 for no effect and ±100 for the full control effect; nearly all actives have a fitted effect of over 60% in size
How it was run: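 Luminescent ATP signal (CellTiter-Glo) served as the viability read-out after 40 hr compound treatment of human lymphoblastoid LYMP1-003 cells at 37 C. Decreases in ATP were fitted with the Hill equation to give AC50.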

[17] = Cell Viability - LYMP2-003 (AID 965);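 also: cells exposed to compounds for 24 h before reading; 0% = DMSO only and full effect = 92 µM tetraoctylammonium bromide; nearly all actives have a fitted effect of over 50% in size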
How it was run: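 CellTiter-Glo luminescence (cellular ATP) after 24 h compound exposure at 37 C in complete medium; 2500 cells/well, 5 h settling beforehand. Concentration-response fitted to standard Hill equation for AC50. Tetraoctylammonium bromide served as positive control.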

[18] = Cell Viability - LYMP2-004 (AID 966);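 also: plate controls were DMSO only for no effect and tetraoctylammonium bromide control for full effect; nearly all actives have a fitted effect of over 65% in size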
How it was run: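 qHTS cytotoxicity: human lymphoblastoid line, 24 hr compound treatment, 37 C, complete medium. Viability read as cellular ATP via luciferase luminescence; tetraoctylammonium bromide served as positive control.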

[19] = Cellular Toxicity (caspase-3) Renal Proximal Tubule (AID 667); details: Potency: caspase-3 activation;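 also: cells exposed to compound for 16 hours at 37 °C before detection; 0% = DMSO basal and 100% = 10 µM staurosporine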
How it was run: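 Luminescent caspase 3/7 signal from peptide-aminoluciferin cleavage measures apoptosis in freshly isolated rat kidney proximal tubule cells after 16 h compound exposure. Concentration-response data are normalized to DMSO and 10 uM staurosporine, and AC50 values come from Hill equation fits.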

[20] = Cell Viability - LYMP2-001 (AID 921);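 also: 0% = DMSO only and full inhibition = tetraoctylammonium bromide control wells; nearly all actives have a fitted effect of over 70% in size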
How it was run: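 CellTiter-Glo luminescence (intracellular ATP) after 24 hr compound exposure at 37 C, 2500 lymphoblastoid cells/well in complete medium. AC50 fitted with standard Hill equation; tetraoctylammonium bromide positive control.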

Sequence of Cytochrome P450 3A4 (Homo sapiens) (P08684 whole entry, looked up): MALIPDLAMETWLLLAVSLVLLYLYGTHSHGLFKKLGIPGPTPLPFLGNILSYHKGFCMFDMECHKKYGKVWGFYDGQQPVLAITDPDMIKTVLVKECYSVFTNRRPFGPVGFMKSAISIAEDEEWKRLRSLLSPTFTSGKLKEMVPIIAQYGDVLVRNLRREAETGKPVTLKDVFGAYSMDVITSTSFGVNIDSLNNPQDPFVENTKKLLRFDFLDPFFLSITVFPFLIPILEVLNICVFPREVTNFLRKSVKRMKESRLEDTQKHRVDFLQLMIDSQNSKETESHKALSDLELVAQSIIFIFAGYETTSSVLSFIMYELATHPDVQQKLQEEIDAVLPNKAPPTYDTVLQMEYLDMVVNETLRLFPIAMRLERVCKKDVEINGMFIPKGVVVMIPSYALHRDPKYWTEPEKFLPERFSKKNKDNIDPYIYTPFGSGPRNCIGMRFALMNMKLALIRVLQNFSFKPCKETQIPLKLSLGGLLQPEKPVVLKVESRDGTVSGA

CCCCOCCOCCSC#N
inactive: caspase-3 activation [1] -0.616% | outcome [2] | caspase-3 activation [3] 0.183% | caspase-3 activation [4] -2.09% | outcome [5] | outcome [6] | Potency [7] | outcome [8] | outcome [9] | outcome [10] | outcome [11] | outcome [12] | Potency [13] | Potency [14] | Potency [15] | Potency [16] | Potency [17] | Potency [18]

CCC(=O)/C=C/C1C(C)=CCCC1(C)C (stereo not given)
inactive: caspase-3 activation [1] 0.383% | outcome [2] | caspase-3 activation [3] 2.63% | caspase-3 activation [4] 2.12% | outcome [5] | outcome [6] | Potency [19] | outcome [8] | outcome [10] | outcome [11] | outcome [12] | Potency [13] | Potency [14] | Potency [15] | Potency [16] | Potency [17] | Potency [18]

Cc1cc(C)c(N)cc1C
inactive: caspase-3 activation [1] -0.153% | outcome [2] | caspase-3 activation [3] -1.64% | caspase-3 activation [4] 2.78% | outcome [5] | outcome [6] | Potency [19] | outcome [8] | outcome [9] | outcome [10] | outcome [11] | outcome [12] | Potency [13] | Potency [14] | Potency [15] | Potency [16] | Potency [17] | Potency [18]

CNC(=O)c1ccccc1
inactive: caspase-3 activation [1] 0.192% | outcome [2] | caspase-3 activation [3] -1.03% | caspase-3 activation [4] -0.658% | outcome [5] | outcome [6] | Potency [7] | Potency [20] | outcome [8] | outcome [9] | outcome [10] | outcome [11] | outcome [12] | Potency [13] | Potency [14] | Potency [15] | Potency [16] | Potency [17] | Potency [18]

CCCCCCCN
inactive: caspase-3 activation [1] 1.08% | outcome [2] | caspase-3 activation [3] 2.21% | caspase-3 activation [4] -0.824% | outcome [5] | outcome [6] | Potency [20] | outcome [8] | outcome [9] | outcome [10] | outcome [11] | outcome [12] | Potency [13] | Potency [14] | Potency [15] | Potency [16] | Potency [17] | Potency [18]

Cc1c(N)cccc1N
inactive: caspase-3 activation [1] -0.29% | outcome [2] | caspase-3 activation [3] 0.28% | caspase-3 activation [4] 0.0499% | outcome [5] | outcome [6] | Potency [19] | outcome [8] | outcome [9] | outcome [10] | outcome [11] | outcome [12] | Potency [13] | Potency [14] | Potency [15] | Potency [16] | Potency [17]

C1CCCC1
inactive: caspase-3 activation [1] -0.162% | outcome [2] | caspase-3 activation [3] -0.556% | caspase-3 activation [4] 0.0682% | outcome [5] | outcome [6] | Potency [19] | outcome [8] | outcome [9] | outcome [10] | outcome [11] | outcome [12] | Potency [13] | Potency [14] | Potency [15] | Potency [16] | Potency [17] | Potency [18]

Cc1cc([N+](=O)[O-])ccc1N
inactive: caspase-3 activation [1] 0.789% | outcome [2] | caspase-3 activation [3] -0.2% | caspase-3 activation [4] -2.55% | outcome [5] | outcome [6] | Potency [19] | Potency [20] | outcome [8] | outcome [10] | outcome [11] | Potency [13] | Potency [14] | Potency [15] | Potency [16] | Potency [17]

CC/C=C1/OC(=O)c2ccccc21
inactive: caspase-3 activation [1] 0.157% | outcome [2] | caspase-3 activation [3] 0.49% | caspase-3 activation [4] 1.13% | outcome [5] | outcome [6] | Potency [7] | outcome [8] | outcome [9] | outcome [10] | outcome [11] | outcome [12] | Potency [13] | Potency [14] | Potency [15] | Potency [16] | Potency [17]

CCCCC(CC)COC(=O)CCCCC(=O)OCC(CC)CCCC (stereo not given)
inactive: caspase-3 activation [1] 0.289% | outcome [2] | caspase-3 activation [3] -0.0264% | caspase-3 activation [4] 0.675% | outcome [5] | outcome [6] | outcome [8] | outcome [10] | outcome [11] | outcome [12] | Potency [13] | Potency [14] | Potency [15] | Potency [16] | Potency [17] | Potency [18]

O=[N+]([O-])c1ccc2nc[nH]c2c1
inactive: caspase-3 activation [1] 0.38% | outcome [2] | caspase-3 activation [3] 2.59% | caspase-3 activation [4] 0.287% | outcome [5] | outcome [6] | Potency [19] | outcome [8] | outcome [10] | outcome [11] | outcome [12] | Potency [13] | Potency [14] | Potency [15] | Potency [16] | Potency [17] | Potency [18]

CN(C)CCCCl
inactive: caspase-3 activation [1] -0.558% | outcome [2] | caspase-3 activation [3] 0.431% | caspase-3 activation [4] -0.527% | outcome [5] | outcome [6] | Potency [7] | Potency [20] | outcome [8] | outcome [10] | outcome [11] | outcome [12] | Potency [13] | Potency [14] | Potency [15] | Potency [16] | Potency [17] | Potency [18]

Cc1cccc(C)c1[N+](=O)[O-]
inactive: caspase-3 activation [1] 0.452% | outcome [2] | caspase-3 activation [3] -0.326% | caspase-3 activation [4] -0.173% | outcome [5] | outcome [6] | Potency [20] | outcome [8] | outcome [9] | outcome [10] | outcome [11] | outcome [12] | Potency [13] | Potency [14] | Potency [15] | Potency [16] | Potency [17] | Potency [18]

C=C(C)OC(C)=O
inactive: caspase-3 activation [1] -0.109% | outcome [2] | caspase-3 activation [3] 2.67% | caspase-3 activation [4] -0.975% | outcome [5] | outcome [6] | Potency [7] | Potency [20] | outcome [8] | outcome [9] | outcome [10] | outcome [11] | outcome [12] | Potency [13] | Potency [14] | Potency [15] | Potency [16] | Potency [17] | Potency [18]

CC(=O)c1cccc([N+](=O)[O-])c1
inactive: caspase-3 activation [1] 1.01% | outcome [2] | caspase-3 activation [3] -1.03% | caspase-3 activation [4] 2.43% | outcome [5] | outcome [6] | Potency [7] | Potency [20] | outcome [8] | outcome [9] | outcome [10] | outcome [11] | outcome [12] | Potency [13] | Potency [14] | Potency [15] | Potency [16] | Potency [17] | Potency [18]
